According to the supplement of paper PMC9334596:
Values joined by “and” are separate entries in the source; they are usually repeats but may differ in a detail not shown here. Identical values can stand only once. Over roughly 5,300 compounds, “PER2::LUC luminescence relative to vehicle control” has its median near 0.96; the highest 2% begin near 1.3. The sample as a whole holds a higher share of the highest values than the screen did.

Tested on: mPer2Luc MEF
Test: PER2::LUC luminescence relative to vehicle control (fold of vehicle); higher = higher PER2::LUC reporter signal
Conditions: 10 µM
Outline: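 In 384-well plates, ~3000 mPer2Luc reporter mouse embryonic fibroblasts per well were cultured in DMEM with 10% FBS at 37 °C and 5% CO2 for 48 h before compounds from commercial libraries were added at 10 μM. ONE-Glo luciferase readings were taken 24 h and 30 h after treatment. Each value is PER2::LUC luminescence given as fold of vehicle control.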

Compound	PER2::LUC luminescence (time after treatment 24 h)	PER2::LUC luminescence (time after treatment 30 h)
CCOC(=O)c1sc(NC(=O)[C@H](C(C)C)n2c(=O)[nH]c3ccccc3c2=O)nc1C	1.02	0.987
CNC(=S)NCCSCc1[nH]cnc1C	1.06	1.06
CC(=O)Nc1ccccc1	0.881	1.21
Nc1n[n+]([O-])c2ccccc2[n+]1[O-]	1.36	1.15
CCCCOC(=O)c1ccc(O)cc1	1.63 and 1.43	1.61 and 1.57
C/C(=C\C(=O)Nc1ccccc1C(=O)O)c1ccc2ccccc2c1	1.53	1.46
C/C=C(/C)C(=O)O[C@H]1CC(C)=CC(=O)[C@@]2(C)CC[C@@](O)(C(C)C)[C@H]12	1.01	0.988
O=c1oc2ccc(O)cc2c2c1NCCC2	0.764	1.05
N=C(NC(=O)c1nc(Cl)c(N)nc1N)Nc1ccccc1	1.32	1.39
O=Cc1c2[nH]c3ccccc3c2cc2[nH]c3ccccc3c12	1.54	1.5
CC(=O)Nc1ccc(O)cc1	0.846	0.81
COc1ccc2cc1Oc1ccc(cc1)C[C@H]1c3cc(c(OC)cc3CCN1C)Oc1c(OC)c(OC)c(OC)c3c1[C@H](C2)N(C)CC3	0.81	0.85
COc1ccc2c(C)cc(=O)oc2c1	0.984	1.02
O=c1c(O)c(-c2ccc(O)cc2)oc2cc(O)cc(O)c12	1.01	0.989
C/C=C\c1ccc(OC)cc1	1	1.03
Cn1nnc(-c2ccc(-c3ccc(N4C[C@H](CO)OC4=O)cc3F)cn2)n1	1.39 and 1.4	1.56 and 1.53
CCN(CC)CCNC(=O)c1cc(S(C)(=O)=O)ccc1OC	0.984	0.88
Clc1ccc(Nc2nc3ccccc3c3nc(C4CCCCC4)[nH]c23)cc1Cl	0.84	0.867
CC(C)C[C@H](NC(=O)OCc1ccccc1)C(=O)N[C@@H](CC(C)C)C(=O)NCC(=O)CNC(=O)[C@H](CC(C)C)NC(=O)[C@H](CC(C)C)NC(=O)OCc1ccccc1	1.01	0.909
CSC[C@H]1O[C@@H](n2cnc3c(N)ncnc32)[C@H](O)[C@@H]1O	0.938	0.773
O=c1cc(-c2ccc(O)c(O)c2)oc2cc(O)cc(O)c12	1.01	1.1
O=C(O)/C(=C\c1c(C(=O)O)[nH]c2cc(Cl)cc(Cl)c12)c1ccccc1	1.4	1.34

Compound	PER2::LUC luminescence (time after treatment 24 h)	PER2::LUC luminescence (time after treatment 30 h)
O=C(/C=C/c1ccc(O)c(O)c1)OCCc1ccccc1	0.173	0.361
c1ccc2c(Cc3c[nH]c4ccccc34)c[nH]c2c1	0.956 and 0.816	1.02 and 0.84
CC(C)(C)c1ccc(/C=C/C(=O)Nc2ccc3c(c2)OCCO3)cc1	0.942	1.11
CCOC(=O)C1=C(C)NC(C)=C(C(=O)OC)C1c1cccc([N+](=O)[O-])c1 (stereo not drawn)	1.06 and 0.626	1.37 and 0.715
CS(=O)(=O)c1cc(F)cc2c3c(n(Cc4ccc(Cl)cc4)c12)[C@@H](CC(=O)O)CC3	1.13	1.09
CN1CCC[C@@H]1c1cccnc1.Cc1ccc(C(=O)O[C@H](C(=O)O)[C@@H](OC(=O)c2ccc(C)cc2)C(=O)O)cc1	0.873	0.978
Clc1ccc(N/N=C(/c2ccccc2)c2ccccn2)nc1	0.832	0.785
C[n+]1ccc(C=Cc2ccc3ccccc3c2)cc1	0.908	1.07
CNC(=O)c1cc(Oc2ccc(NC(=O)Nc3ccc(Cl)c(C(F)(F)F)c3)c(F)c2)ccn1	0.831 and 0.772	0.697 and 0.731
CCCCN(CCCC)CCCOC(=O)c1ccc(N)cc1	0.966	0.832
O=C1c2ccccc2C(=O)c2oc(-c3ccccc3)nc21	1.15	0.538
CCN1CCC[C@H]1CNC(=O)c1c(OC)ccc(Br)c1OC	1.03	0.993
O=C(Nc1ncc([N+](=O)[O-])s1)c1ccccc1O	1.45	1.73
O=c1cc(-c2ccc(O)cc2)oc2cc(O)c([C@@H]3O[C@H](CO)[C@@H](O)[C@H](O)[C@H]3O)c(O)c12	0.972	0.983
C#CCN(Cc1cc2c(=O)[nH]c(C)nc2cc1Br)c1ccc(C(=O)NCc2cccnc2)cc1	0.902	0.731
CCCCNc1cc(C(=O)O)cc(S(N)(=O)=O)c1Oc1ccccc1	1.21	1.86
OC[C@H]1O[C@@H](O[C@@H]2OC=C[C@H]3[C@H](O)[C@@H]4O[C@]4(CO)[C@@H]23)[C@H](O)[C@@H](O)[C@@H]1O	1.04	1
COc1ccc(/C=C/c2ccccc2F)cc1	1.2	1.26
O=C(O)c1ccc2cc(-c3ccc(O)c(C45CC6CC(CC(C6)C4)C5)c3)ccc2c1	1.59	1.63
OCC1OC(O)CC(O)C1O (stereo not drawn)	1.15	0.973
C[C@@]1(F)[C@H](O)[C@@H](CO)O[C@H]1n1ccc(=O)[nH]c1=O	0.965	0.937
O=c1ncc(F)c[nH]1	0.979	0.911
